In all, about 300,000 compounds went through this assay and about 37,000 (12%) were called active. No stated cut-off is given here; in the data, active means max response mostly above about 13% (no sharp cut-off); inactive means mostly below about 14%. Many of the other results were omitted from the sample, so actives are more common in it than they were.

A short description of this test: Cycloheximide Counterscreen for Small Molecule Inhibitors of Shiga Toxin. Further: read at 38.3 µM for the half of the compounds with a filed dose; 0% is about no effect. Conditions: cell reporter, cycloheximide protein synthesis inhibition counterscreen; stronger effect = higher value. In general terms: A counterscreen serves to expose hits that act by an unwanted route or on another target.
As for `O=C(NC1CCCC1)c1cc(-c2ccccc2)on1`, the max response is 30.6% (active).

For `COc1ccc(CC(=O)NCC(=O)N/N=C/c2cc(Br)ccc2OC)cc1`, the max response is -1.85% (inactive).

Consider `Nc1nonc1C(=O)NCCc1ccccc1`, for which the max response is 10.9% (inactive).

As for `Cc1ccccc1OCC(=O)N(Cc1cccc(F)c1)C1CCS(=O)(=O)C1` (configuration not stated), the max response was -13% (inactive).

With `Cc1ccc(C(c2nnnn2CS(=O)(=O)c2ccc(C)cc2)N2CCC(C)CC2)cc1` (configuration not stated), the max response is 1.26% (inactive).

With `O=C(C1CCN(c2nnc(-n3cccc3)s2)CC1)N1CCc2ccccc2C1`, the max response was -2.9% (inactive).

For `CC(=O)c1ccc2c(ccc3ccccc32)c1`, the max response is 67.2% (active).

As for `CC1CCN(S(=O)(=O)c2nnc(NC(=O)COc3ccccc3F)s2)CC1`, the max response was -2.77% (inactive).

For `Nc1nc(Nc2ccccc2F)nc(NC2CCCCC2)c1[N+](=O)[O-]`, the max response was -1.02% (inactive).

For `CC(C)CCNC(=O)Cn1c(=O)oc2cc(S(=O)(=O)N3CC(C)CC(C)C3)ccc21` (configuration not stated), the max response is -7.3% (inactive).

As to `CCCNC(=O)c1cnc(-c2ccccc2)nc1-c1ccccc1`, the max response was -6.13% (inactive).

For `CCn1c(SCC(=O)NNC(=O)c2ccc(OC)cc2)nnc1C(C)C`, the max response was -1.89% (inactive).

In the case of `CC(=O)Nc1ccn(Cc2c(F)cccc2Cl)n1`, the max response is 18.4% (active).

Regarding `COc1ccc(OCC(=O)NNC(=O)c2cccc(C)c2)cc1`, the max response is -1.89% (inactive).

On to `CCC(=O)N(CCc1ccccc1)Cc1cc2cc(C)ccc2[nH]c1=O`, for which the max response is -3.02% (inactive).

`O=C(Cc1ccccc1)Nc1ccc(NC(=O)c2cccnc2)cc1`: the max response was -2.68% (inactive).

Consider `Cc1ccc(N2C(=O)C3C4C=CC(CC4)C3C2=O)cc1Br` (configuration not stated), for which the max response was 0.748% (inactive).

With `COC(=O)c1nc(NC(=O)c2ccc(F)cc2)n[nH]1`, the max response is -1.65% (inactive).

For `CCCCSc1nnc(-c2ccc(C)cc2)o1`, the max response is 40.6% (active).

Take `Nc1cc(N)nc(SCc2ccc(Cl)cc2)n1`: the max response is 15.3% (inactive).

Consider `CCN(CC(=O)N1CCCC1)S(=O)(=O)c1ccc(F)cc1`, for which the max response was -0.599% (inactive).

Regarding `O=C(Nc1ccccc1F)c1ccc2c(c1)OCO2`, the max response was 41.4% (active).

`CCOc1ccc(/C=N/OCC(=O)NCc2cccs2)cc1`: the max response was -5.69% (inactive).

Take `COc1cccc(C2SCC(=O)N2c2cccc(C)c2)c1OC` (configuration not stated): the max response is -0.463% (inactive).

With `C=C1/C(=C\C=C2\CCCC3(C)C2CCC3C(C)/C=C/C(O)C2CC2)CC(O)CC1O` (configuration not stated), the max response is -6.77% (inactive).

Consider `CC(=O)Nc1ccc(NC(=O)c2ccc3c(c2)C(=O)N(c2ccccc2C)C3=O)cc1`, for which the max response is -2.35% (inactive).

As to `Cc1cc(NC(=O)COC(=O)COc2ccc(Cl)cc2C)c([N+](=O)[O-])cc1C`, the max response is -1.12% (inactive).

Turning to `CCOc1c(OC)cccc1C(=O)NCC1(c2ccccc2)CCCC1`, the max response is -2.45% (inactive).

Turning to `CCCN1CCC(=O)N(C(CSc2ccc(OC)cc2)Cc2ccccc2)CC1` (configuration not stated), the max response was 6.9% (inactive).

As for `O=C(NCc1ccco1)c1sc2cccc(F)c2c1Cl`, the max response is 24.8% (active).

With `Cc1ccc(OCCCn2c(=O)oc3ccccc32)cc1`, the max response was 33.3% (active).

`Cc1cn(C2OC[C@@H](O)[C@@H]2CO)c(=O)[nH]c1=O` (some centres not stated): the max response is -1.7% (inactive).

Take `O=c1c2ccccc2nc(/C=C/c2ccco2)n1-c1ccccc1O`: the max response is 24.2% (active).

For the compound `O=C(N/N=C/c1c[nH]c2ccccc12)c1ccccc1O`, the max response was 29.2% (active).

`C=CCSc1nnc(N2C(=O)C(O)=C(C(=O)c3ccco3)C2c2ccc(F)cc2)s1` (configuration not stated): the max response was 1.8% (inactive).

Turning to `CCOc1ccc(C(=O)Nc2c3c(nn2-c2ccccc2)CS(=O)(=O)C3)cc1`, the max response was -1.43% (inactive).

For the compound `CNS(=O)(=O)c1cccc(C(=O)NC2CCCc3ccccc32)c1` (configuration not stated), the max response is -2.97% (inactive).

In the case of `Cc1ccc(NC(=O)C2CCCN2C(=O)OCc2ccccc2)cc1C` (configuration not stated), the max response is 7.92% (inactive).

As to `O=C(COC(=O)c1cccs1)Nc1ccccc1Cl`, the max response is -1.99% (inactive).

In the case of `COc1ccc(C(=O)NC2CC2)cc1OC1CCN(Cc2ccc(SC)cc2)CC1`, the max response is 10.6% (inactive).

For the compound `Cc1cc2c(c(=O)n1Cc1ccccc1)C1O[C@](CCCCN3C(=O)c4ccccc4C3=O)(Cc3ccccc31)O2`, the max response is -2.41% (inactive).

Take `COc1ccc(CNC(=O)C2CCN(C(=O)c3ccco3)CC2)cc1`: the max response is -5.74% (inactive).

Regarding `CC(C)C(=O)Nc1c(O)c2ccccc2[nH]c1=O`, the max response is -0.723% (inactive).

With `O=C(c1ccc(Cl)cc1)n1cnc2ccccc21`, the max response is -2.21% (inactive).

Regarding `COc1ccc(CN2CCC(c3nc4ccc(Cl)cc4[nH]3)CC2)cc1`, the max response is -5.26% (inactive).

For `CCn1ccnc1CN(C)C(=O)c1cc(COc2ccc(Cl)cc2OC)on1`, the max response was 39.1% (active).

With `Cc1ccc2occ(/C=N/NC(=O)c3ccccc3C)c(=O)c2c1`, the max response was 9.31% (inactive).

Regarding `Cc1nc(C(=O)N2CCCC(C(=O)c3ccc(Cl)cc3)C2)cs1` (configuration not stated), the max response is 0.775% (inactive).

As for `Cc1sc(NC(=S)NC(=O)c2cccs2)nc1-c1ccc(CC(C)C)cc1`, the max response was 9.37% (inactive).

For the compound `Cc1nn(C)c(Cl)c1CN1CCC(Oc2ccc(C(=O)N3CCCC3)cc2)CC1`, the max response is 0.779% (inactive).

As to `CCCNC(=O)Nc1ccccc1C(=O)Nc1ccc(OC)cc1`, the max response was 2.17% (inactive).

As to `COc1cccc(NC(=S)NC(=O)c2c(Cl)c(C)nn2C)c1`, the max response was 18.3% (inactive).

As to `Cc1cc(NC(=O)COC(=O)c2ccc(F)c(S(=O)(=O)N3CCOCC3)c2)no1`, the max response was -2.52% (inactive).

In the case of `COc1c(Cl)cc(C(=O)Nc2ccc(Cl)cn2)cc1Cl`, the max response was 11.7% (inactive).

For the compound `CC1CCCN(CC(=O)Nc2cc(Cl)ccc2Oc2ccccc2)C1` (configuration not stated), the max response is 8.16% (inactive).

For `Cc1cccc(-n2c(O)c(C=Nc3ccccc3N)c(=O)[nH]c2=O)c1`, the max response was 39.4% (active).

With `O=c1c2c(nc3cc(-c4cccc(Cl)c4)[nH]n13)CCCC2`, the max response was 52.1% (active).

As for `CC(C)c1nc(CNC(=O)CC2C(=O)NCCN2Cc2cccc(F)c2F)cs1` (configuration not stated), the max response was -2.45% (inactive).

For the compound `Cc1nc(/N=C(\N)NC(=O)NC2CCCCC2)nc2ccccc12`, the max response was 8.1% (inactive).

Consider `CN(CCC(=O)Nc1cc(S(=O)(=O)N(C)C)ccc1Cl)CC(=O)Nc1ccc(F)cc1`, for which the max response was -1.74% (inactive).

As for `CCC1Sc2ccc(S(=O)(=O)CCC(=O)NCc3cccs3)cc2NC1=O` (configuration not stated), the max response is 15.6% (inactive).

For `O=C(N/N=C/c1ccc2c(c1)OCO2)c1ccc(Cn2cc([N+](=O)[O-])cn2)o1`, the max response was 12.3% (inactive).

For the origin of these results see PubChem BioAssay AID2314 (National Center for Advancing Translational Sciences (NCATS), 2010).
